Results published in PubChem BioAssay AID1159580 (chemical genetic matrix, 2015).
Where “and” joins values, the source holds several entries; their conditions need not be identical. Equal entries are not always repeated. In all, about 5,500 compounds went through this assay and about 2,000 (36%) were called active. Roughly 18% stayed inconclusive and do not appear here. Cut-off read from the data, not from the text of the source: active = normalized growth mostly below about 0.91 (no sharp cut-off); inconclusive = no clear call, values can overlap the other calls; inactive = mostly above about 0.92. The list shows a part of the results.

Assay: chemical genetic growth profiling, strain panel (AID 1159580);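 note: tested at 20 µM; growth read once vehicle control cultures reached saturation at 30 °C; 1 = growth at the plate median or of vehicle wells; lower values mean less growth of the strain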
Conditions: growth OD

Measured: normalized growth

NCCSSCCN
inactive: S. cerevisiae deletion strains, locus YKL009W, strain mrt4, hits give low values 1.03 | S. cerevisiae deletion strains, locus YKL068W, hits give low values 1.01 | S. cerevisiae deletion strains, locus YKL085W, strain MDH1 (second series), hits give low values 1.01 | S. cerevisiae deletion strains, locus YKL085W, strain MDH1, hits give low values 1.01 | S. cerevisiae deletion strains, locus YKL160W, strain elf1, hits give low values 0.995 | S. cerevisiae deletion strains, locus YKL190W, strain CNB1, hits give low values 1.01 | S. cerevisiae deletion strains, locus YKR001C, strain vps1, hits give low values 1.02 | S. cerevisiae deletion strains, locus YKR026C, strain gcn3, hits give low values 0.993 | S. cerevisiae deletion strains, locus YKR091W, strain srl3, hits give low values 0.993 | S. cerevisiae deletion strains, locus YLL001W, strain dnm1, hits give low values 0.978 | S. cerevisiae deletion strains, locus YLL026W, hits give low values 0.989 | S. cerevisiae deletion strains, locus YLL041C, strain sdh2, hits give low values 0.997 | S. cerevisiae deletion strains, locus YLR027C, strain aat2, hits give low values 0.99 | S. cerevisiae deletion strains, locus YLR039C, strain RIC1, hits give low values 1.02 | S. cerevisiae deletion strains, locus YLR058C, strain SHM2, hits give low values 1.01 | S. cerevisiae deletion strains, locus YLR102C, strain apc9, hits give low values 0.994 | S. cerevisiae deletion strains, locus YLR113W, strain HOG1, hits give low values 1.05 | S. cerevisiae deletion strains, locus YLR221C, strain rsa3, hits give low values 0.998 | S. cerevisiae deletion strains, locus YLR258W, strain gsy2, hits give low values 0.996 | S. cerevisiae deletion strains, locus YLR262C, strain YPT6 (second series), hits give low values 0.994 | S. cerevisiae deletion strains, locus YLR262C, strain YPT6, hits give low values 1.02 | S. cerevisiae deletion strains, locus YLR268W, strain sec22, hits give low values 1.05 | S. cerevisiae deletion strains, locus YLR320W, strain mms22, hits give low values 1 | S. cerevisiae deletion strains, locus YLR330W, strain CHS5, hits give low values 1.01 | S. cerevisiae deletion strains, locus YLR342W, strain FKS1 (second series), hits give low values 1 | S. cerevisiae deletion strains, locus YLR342W, strain FKS1, hits give low values 0.983 | S. cerevisiae deletion strains, locus YLR357W, strain rsc2, hits give low values 0.979 | S. cerevisiae deletion strains, locus YLR370C, strain arc18, hits give low values 0.993 | S. cerevisiae deletion strains, locus YLR371W, strain rom2, hits give low values 1.01 | S. cerevisiae deletion strains, locus YLR384C, strain iki3, hits give low values 0.987 | S. cerevisiae deletion strains, locus YLR418C, strain cdc73, hits give low values 0.999 | S. cerevisiae deletion strains, locus YML016C, strain PPZ1, hits give low values 1 | S. cerevisiae deletion strains, locus YML032C, strain rad52, hits give low values 1.03 | S. cerevisiae deletion strains, locus YML120C, strain ndi1, hits give low values 0.995 | S. cerevisiae deletion strains, locus YML124C, strain tub3, hits give low values 1 | S. cerevisiae deletion strains, locus YMR058W, strain fet3, hits give low values 1 | S. cerevisiae deletion strains, locus YMR078C, strain ctf18, hits give low values 1.01 | S. cerevisiae deletion strains, locus YMR125W, strain sto1, hits give low values 1 | S. cerevisiae deletion strains, locus YMR129W, hits give low values 1 | S. cerevisiae deletion strains, locus YMR205C, strain PFK2, hits give low values 0.992 | S. cerevisiae deletion strains, locus YMR223W, strain ubp8, hits give low values 0.981 | S. cerevisiae deletion strains, locus YMR231W, strain pep5, hits give low values 1 | S. cerevisiae deletion strains, locus YMR263W, strain SAP30, hits give low values 1.03 and 1 | S. cerevisiae deletion strains, locus YMR307W, strain GAS1, hits give low values 0.996 | S. cerevisiae deletion strains, locus YNL067W, strain RPL9B, hits give low values 1.03 | S. cerevisiae deletion strains, locus YNL071W, strain lat1, hits give low values 1 | S. cerevisiae deletion strains, locus YNL128W, strain TEP1, hits give low values 1.02 and 1 | S. cerevisiae deletion strains, locus YNL153C, strain GIM3, hits give low values 1.03 | S. cerevisiae deletion strains, locus YNL175C, strain NOP13, hits give low values 1 | S. cerevisiae deletion strains, locus YNL183C, strain NPR1, hits give low values 1 | S. cerevisiae deletion strains, locus YNL197C, strain WHI3, hits give low values 1.02 | S. cerevisiae deletion strains, locus YNL209W, strain ssb2, hits give low values 1 | S. cerevisiae deletion strains, locus YNL224C, strain SQS1, hits give low values 1 | S. cerevisiae deletion strains, locus YNL233W, strain BNI4, hits give low values 1.02 | S. cerevisiae deletion strains, locus YNL248C, strain rpa49, hits give low values 0.998 | S. cerevisiae deletion strains, locus YNL250W, strain rad50, hits give low values 0.999 | S. cerevisiae deletion strains, locus YNL271C, strain bni1, hits give low values 1.01 | S. cerevisiae deletion strains, locus YNL298W, strain CLA4, hits give low values 1 | S. cerevisiae deletion strains, locus YNL307C, strain MCK1, hits give low values 1.01 | S. cerevisiae deletion strains, locus YNL322C, strain KRE1 (second series), hits give low values 0.998 | S. cerevisiae deletion strains, locus YNL322C, strain KRE1, hits give low values 1.01 and 0.988 | S. cerevisiae deletion strains, locus YNR049C, strain mso1, hits give low values 1 | S. cerevisiae deletion strains, locus YNR052C, strain pop2, hits give low values 1 | S. cerevisiae deletion strains, locus YOL006C, strain TOP1, hits give low values 1.08 | S. cerevisiae deletion strains, locus YOL012C, strain htz1 0.933 | S. cerevisiae deletion strains, locus YOL147C, strain pex11, hits give low values 1 | S. cerevisiae deletion strains, locus YOR001W, strain rrp6, hits give low values 0.989 | S. cerevisiae deletion strains, locus YOR061W, strain CKA2, hits give low values 1.01 | S. cerevisiae deletion strains, locus YOR069W, strain VPS5, hits give low values 1.01 | S. cerevisiae deletion strains, locus YOR070C, strain gyp1, hits give low values 0.999 | S. cerevisiae deletion strains, locus YOR080W, strain dia2, hits give low values 1 | S. cerevisiae deletion strains, locus YOR083W, strain WHI5 (second series), hits give low values 1.01 | S. cerevisiae deletion strains, locus YOR083W, strain WHI5, hits give low values 0.99 | S. cerevisiae deletion strains, locus YOR106W, strain vam3, hits give low values 0.985 | S. cerevisiae deletion strains, locus YOR136W, strain idh2, hits give low values 0.991 | S. cerevisiae deletion strains, locus YOR144C, strain elg1, hits give low values 1.01 | S. cerevisiae deletion strains, locus YOR184W, strain ser1, hits give low values 0.966 | S. cerevisiae deletion strains, locus YOR231W, strain MKK1, hits give low values 1.09 | S. cerevisiae deletion strains, locus YOR265W, strain rbl2, hits give low values 0.993 | S. cerevisiae deletion strains, locus YOR270C, strain vph1, hits give low values 1.02 | S. cerevisiae deletion strains, locus YOR290C, strain snf2, hits give low values 1.01 | S. cerevisiae deletion strains, locus YOR316C, strain cot1, hits give low values 1.01 | S. cerevisiae deletion strains, locus YPL051W, strain arl3, hits give low values 0.982 | S. cerevisiae deletion strains, locus YPL055C, strain LGE1, hits give low values 0.994 | S. cerevisiae deletion strains, locus YPL078C, strain atp4, hits give low values 0.998 | S. cerevisiae deletion strains, locus YPL106C, strain sse1, hits give low values 0.984 | S. cerevisiae deletion strains, locus YPL240C, strain hsp82, hits give low values 0.991 | S. cerevisiae deletion strains, locus YPL241C, strain CIN2, hits give low values 1.01 | S. cerevisiae deletion strains, locus YPL256C, strain CLN2, hits give low values 1.07 | S. cerevisiae deletion strains, locus YPR119W, strain clb2, hits give low values 1.01 | S. cerevisiae deletion strains, locus YPR141C, strain kar3, hits give low values 0.997 | S. cerevisiae deletion strains, locus YPR163C, strain tif3, hits give low values 1.01 | S. cerevisiae deletion strains, locus YPR167C, strain met16, hits give low values 1 | S. cerevisiae deletion strains, strain wtn01, hits give low values 1.03 | S. cerevisiae strains, strain wild type, hits give low values 1.01
